What was measured:
Assay in all cases: DAPPL (digital affinity profiling via proximity ligation, sequencing); 10 mM Tris-HCl pH 7.5, 50 mM NaCl, 1 mM DTT, 4% glycerol, room temperature, 30 min; GST-TFs on glutathione beads, 16-mer random dsDNA library, 0.1% formaldehyde crosslink after washing; high values mean tight binding
FLI1 = target: T1, FLI1 (Homo sapiens, UniProt Q01543 1-452); conditions: protein: recombinant; tags: N-terminal GST; dsDNA, one strand shown
T1 sequence: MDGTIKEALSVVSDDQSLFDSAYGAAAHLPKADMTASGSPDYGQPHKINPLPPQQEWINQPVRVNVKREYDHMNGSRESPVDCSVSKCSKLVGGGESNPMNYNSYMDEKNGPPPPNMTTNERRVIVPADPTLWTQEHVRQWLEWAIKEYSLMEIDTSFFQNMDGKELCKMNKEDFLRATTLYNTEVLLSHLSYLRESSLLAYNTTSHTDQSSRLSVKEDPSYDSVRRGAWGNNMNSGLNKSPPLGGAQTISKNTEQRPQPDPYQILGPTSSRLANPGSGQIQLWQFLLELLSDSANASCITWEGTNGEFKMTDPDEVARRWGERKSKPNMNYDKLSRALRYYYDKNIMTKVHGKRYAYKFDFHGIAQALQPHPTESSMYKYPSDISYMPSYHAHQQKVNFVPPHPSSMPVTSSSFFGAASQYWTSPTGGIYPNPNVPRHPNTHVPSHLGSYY
Procedure, shortened: (§1)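 Sequencing on an Illumina NextSeq500 followed washing, crosslinking with 0.1% formaldehyde, proximity ligation (BsaI/T4 ligase, 1 h, 37 °C) and PCR amplification of pools that had been incubated for 30 min at room temperature with 200 nmole of a random double-stranded 16-mer DNA library in Tris/NaCl/DTT/glycerol buffer. Each pool held DNA-barcoded human transcription factors, expressed in yeast as GST fusions and captured on glutathione beads, plus a tag-only sample. Binding signal is a hexamer's read frequency for a factor divided by its frequency in the tag-only sample.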

ELK1 = target: T2, ELK1 (Homo sapiens, UniProt P19419 1-428); conditions: protein: recombinant; tags: N-terminal GST; dsDNA, one strand shown
T2 sequence: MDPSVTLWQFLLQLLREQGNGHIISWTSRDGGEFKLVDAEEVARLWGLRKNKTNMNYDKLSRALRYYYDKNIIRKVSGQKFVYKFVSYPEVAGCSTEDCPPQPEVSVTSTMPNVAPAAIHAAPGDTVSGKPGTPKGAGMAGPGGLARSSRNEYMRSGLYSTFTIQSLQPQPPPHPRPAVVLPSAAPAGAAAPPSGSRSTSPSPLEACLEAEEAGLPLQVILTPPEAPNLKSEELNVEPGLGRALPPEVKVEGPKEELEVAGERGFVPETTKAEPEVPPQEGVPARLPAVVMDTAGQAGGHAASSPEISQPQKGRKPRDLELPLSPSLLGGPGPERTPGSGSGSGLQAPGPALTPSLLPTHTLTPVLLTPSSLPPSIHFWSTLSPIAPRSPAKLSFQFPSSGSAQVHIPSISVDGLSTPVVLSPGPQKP
Procedure, shortened: as §1

GABPA = target: T3, GABPA (Homo sapiens, UniProt Q06546 1-454); conditions: protein: recombinant; tags: N-terminal GST; dsDNA, one strand shown
T3 sequence: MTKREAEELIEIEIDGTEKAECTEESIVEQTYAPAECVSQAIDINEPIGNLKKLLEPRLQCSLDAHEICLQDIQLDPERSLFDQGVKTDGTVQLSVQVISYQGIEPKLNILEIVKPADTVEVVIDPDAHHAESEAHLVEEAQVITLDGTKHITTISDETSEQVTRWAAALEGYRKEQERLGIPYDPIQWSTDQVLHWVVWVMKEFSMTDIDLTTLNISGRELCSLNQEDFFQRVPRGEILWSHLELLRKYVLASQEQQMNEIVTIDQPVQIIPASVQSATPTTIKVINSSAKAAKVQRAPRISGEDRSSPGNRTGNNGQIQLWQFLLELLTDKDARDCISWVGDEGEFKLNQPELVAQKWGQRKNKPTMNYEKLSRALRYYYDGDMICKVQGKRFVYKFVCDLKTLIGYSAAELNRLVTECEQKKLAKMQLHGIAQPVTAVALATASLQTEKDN
Procedure, shortened: as §1

ERG = target: T4, ERG (Homo sapiens, UniProt P11308 1-479); conditions: protein: recombinant; tags: N-terminal GST; dsDNA, one strand shown
T4 sequence: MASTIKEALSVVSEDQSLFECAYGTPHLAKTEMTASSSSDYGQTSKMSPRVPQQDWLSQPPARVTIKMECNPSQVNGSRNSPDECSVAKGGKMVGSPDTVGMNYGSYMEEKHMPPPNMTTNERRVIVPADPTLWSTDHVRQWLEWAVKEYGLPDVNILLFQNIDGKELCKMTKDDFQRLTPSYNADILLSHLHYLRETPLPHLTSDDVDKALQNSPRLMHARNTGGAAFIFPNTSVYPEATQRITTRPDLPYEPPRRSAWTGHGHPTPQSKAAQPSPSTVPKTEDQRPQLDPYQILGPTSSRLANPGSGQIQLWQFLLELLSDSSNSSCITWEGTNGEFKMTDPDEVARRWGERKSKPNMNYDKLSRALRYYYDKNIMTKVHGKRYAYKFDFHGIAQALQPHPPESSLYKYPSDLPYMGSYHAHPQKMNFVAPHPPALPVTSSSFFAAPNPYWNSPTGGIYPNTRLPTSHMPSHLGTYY
Procedure, shortened: as §1

ELF1 = ELF1 (Homo sapiens, UniProt P32519 1-619); conditions: protein: recombinant; tags: N-terminal GST; dsDNA, one strand shown
Procedure, shortened: as §1

EHF = target: T5, EHF (Homo sapiens, UniProt Q9NZC4 1-300); conditions: protein: recombinant; tags: N-terminal GST; dsDNA, one strand shown
T5 sequence: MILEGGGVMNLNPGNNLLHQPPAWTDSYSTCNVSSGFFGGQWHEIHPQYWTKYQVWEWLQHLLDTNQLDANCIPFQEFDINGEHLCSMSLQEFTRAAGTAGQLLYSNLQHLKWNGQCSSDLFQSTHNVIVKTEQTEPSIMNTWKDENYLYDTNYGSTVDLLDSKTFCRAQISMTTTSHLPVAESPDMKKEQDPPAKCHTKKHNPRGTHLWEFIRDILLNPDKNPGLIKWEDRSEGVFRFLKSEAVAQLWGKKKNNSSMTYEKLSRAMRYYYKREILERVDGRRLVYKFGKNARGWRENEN
Procedure, shortened: as §1

SPI1 = SPI1 (Homo sapiens, UniProt P17947 1-270); conditions: protein: recombinant; tags: N-terminal GST; dsDNA, one strand shown
Procedure, shortened: as §1

SPIB = SPIB (Homo sapiens, UniProt Q01892 1-262); conditions: protein: recombinant; tags: N-terminal GST; dsDNA, one strand shown
Procedure, shortened: as §1

ELK3 = target: T6, ELK3 (Homo sapiens, UniProt P41970 1-407); conditions: protein: recombinant; tags: N-terminal GST; dsDNA, one strand shown
T6 sequence: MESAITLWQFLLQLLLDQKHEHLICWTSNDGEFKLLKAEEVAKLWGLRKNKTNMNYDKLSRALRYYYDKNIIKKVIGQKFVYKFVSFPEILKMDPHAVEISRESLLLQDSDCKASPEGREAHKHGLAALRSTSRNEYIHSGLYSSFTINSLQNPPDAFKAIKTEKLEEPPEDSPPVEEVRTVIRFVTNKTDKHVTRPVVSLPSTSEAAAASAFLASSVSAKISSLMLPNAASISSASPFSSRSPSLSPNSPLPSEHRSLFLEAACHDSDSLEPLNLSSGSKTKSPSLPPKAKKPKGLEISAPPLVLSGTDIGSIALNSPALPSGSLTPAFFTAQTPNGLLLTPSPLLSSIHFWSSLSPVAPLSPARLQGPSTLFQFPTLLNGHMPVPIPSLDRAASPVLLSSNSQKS
Procedure, shortened: as §1

FEV = target: T7, FEV (Homo sapiens, UniProt Q99581 1-238); conditions: protein: recombinant; tags: N-terminal GST; dsDNA, one strand shown
T7 sequence: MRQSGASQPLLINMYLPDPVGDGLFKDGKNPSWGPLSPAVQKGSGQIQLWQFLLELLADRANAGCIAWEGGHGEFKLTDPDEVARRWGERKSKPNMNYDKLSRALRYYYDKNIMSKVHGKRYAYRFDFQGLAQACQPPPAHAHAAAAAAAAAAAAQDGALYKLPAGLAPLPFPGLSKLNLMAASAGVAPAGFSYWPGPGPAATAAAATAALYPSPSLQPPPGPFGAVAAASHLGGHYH
Procedure, shortened: as §1

ETV5 = ETV5 (Homo sapiens, UniProt P41161 1-510); conditions: protein: recombinant; tags: N-terminal GST; dsDNA, one strand shown
Procedure, shortened: as §1

HSF1 = HSF1 (Homo sapiens, UniProt Q00613 1-529); conditions: protein: recombinant; tags: N-terminal GST; chain copies: 3; dsDNA, one strand shown
Procedure, shortened: as §1

SPIC = target: T8, SPIC (Homo sapiens, UniProt Q8N5J4 1-248); conditions: protein: recombinant; tags: N-terminal GST; dsDNA, one strand shown
T8 sequence: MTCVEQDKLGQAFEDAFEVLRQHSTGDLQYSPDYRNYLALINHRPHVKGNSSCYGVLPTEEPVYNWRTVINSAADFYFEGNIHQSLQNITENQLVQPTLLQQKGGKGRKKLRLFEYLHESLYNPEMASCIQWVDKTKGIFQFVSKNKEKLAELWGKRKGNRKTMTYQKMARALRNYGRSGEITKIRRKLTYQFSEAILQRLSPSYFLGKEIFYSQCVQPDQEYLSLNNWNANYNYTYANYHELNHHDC
Procedure, shortened: as §1

ELF4 = ELF4 (Homo sapiens, UniProt Q99607 1-663); conditions: protein: recombinant; tags: N-terminal GST; dsDNA, one strand shown
Procedure, shortened: as §1

ELK4 = target: T9, ELK4 (Homo sapiens, UniProt P28324-2 1-405); conditions: protein: recombinant; tags: N-terminal GST; dsDNA, one strand shown
T9 sequence: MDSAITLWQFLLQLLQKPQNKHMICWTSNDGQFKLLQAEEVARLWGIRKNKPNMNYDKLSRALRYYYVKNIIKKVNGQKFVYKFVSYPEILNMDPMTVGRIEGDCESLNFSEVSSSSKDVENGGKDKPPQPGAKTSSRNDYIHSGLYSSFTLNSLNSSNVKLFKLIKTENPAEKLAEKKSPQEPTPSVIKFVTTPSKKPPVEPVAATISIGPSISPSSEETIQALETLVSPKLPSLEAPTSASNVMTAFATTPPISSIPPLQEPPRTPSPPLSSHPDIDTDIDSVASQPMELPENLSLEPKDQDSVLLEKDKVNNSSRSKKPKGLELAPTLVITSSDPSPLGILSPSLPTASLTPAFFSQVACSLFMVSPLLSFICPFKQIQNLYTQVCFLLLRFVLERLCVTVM
Procedure, shortened: as §1

ETV2 = target: T10, ETV2 (Homo sapiens, UniProt O00321 1-342); conditions: protein: recombinant; tags: N-terminal GST; dsDNA, one strand shown
T10 sequence: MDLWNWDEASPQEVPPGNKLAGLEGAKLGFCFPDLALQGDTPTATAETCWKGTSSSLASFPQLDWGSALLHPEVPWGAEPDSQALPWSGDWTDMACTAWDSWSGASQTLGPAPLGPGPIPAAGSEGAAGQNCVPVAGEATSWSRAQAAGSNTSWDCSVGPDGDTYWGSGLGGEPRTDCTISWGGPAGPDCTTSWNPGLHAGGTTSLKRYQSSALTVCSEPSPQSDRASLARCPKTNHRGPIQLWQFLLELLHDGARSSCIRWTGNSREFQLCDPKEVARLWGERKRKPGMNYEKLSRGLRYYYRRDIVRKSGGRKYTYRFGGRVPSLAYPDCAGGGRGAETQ
Procedure, shortened: as §1

ELF3 = target: T11, ELF3 (Homo sapiens, UniProt P78545 1-371); conditions: protein: recombinant; tags: N-terminal GST; dsDNA, one strand shown
T11 sequence: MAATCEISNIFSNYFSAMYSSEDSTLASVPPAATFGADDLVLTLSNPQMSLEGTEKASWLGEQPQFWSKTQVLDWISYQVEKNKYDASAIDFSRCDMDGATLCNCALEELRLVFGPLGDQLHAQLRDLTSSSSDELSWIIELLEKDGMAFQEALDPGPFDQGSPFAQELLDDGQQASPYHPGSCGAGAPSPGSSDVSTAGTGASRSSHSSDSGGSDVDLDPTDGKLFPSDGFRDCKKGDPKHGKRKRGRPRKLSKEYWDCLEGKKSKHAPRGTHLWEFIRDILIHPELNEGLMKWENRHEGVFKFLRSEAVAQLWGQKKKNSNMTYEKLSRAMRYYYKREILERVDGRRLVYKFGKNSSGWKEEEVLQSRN
Procedure, shortened: as §1

CRX = CRX (Homo sapiens, UniProt O43186 1-299); conditions: protein: recombinant; tags: N-terminal GST; dsDNA, one strand shown
Procedure, shortened: as §1

ETV1 = ETV1 (Homo sapiens, UniProt P50549 1-477); conditions: protein: recombinant; tags: N-terminal GST; dsDNA, one strand shown
Procedure, shortened: as §1

Chain of ETV5 (P41161 whole entry): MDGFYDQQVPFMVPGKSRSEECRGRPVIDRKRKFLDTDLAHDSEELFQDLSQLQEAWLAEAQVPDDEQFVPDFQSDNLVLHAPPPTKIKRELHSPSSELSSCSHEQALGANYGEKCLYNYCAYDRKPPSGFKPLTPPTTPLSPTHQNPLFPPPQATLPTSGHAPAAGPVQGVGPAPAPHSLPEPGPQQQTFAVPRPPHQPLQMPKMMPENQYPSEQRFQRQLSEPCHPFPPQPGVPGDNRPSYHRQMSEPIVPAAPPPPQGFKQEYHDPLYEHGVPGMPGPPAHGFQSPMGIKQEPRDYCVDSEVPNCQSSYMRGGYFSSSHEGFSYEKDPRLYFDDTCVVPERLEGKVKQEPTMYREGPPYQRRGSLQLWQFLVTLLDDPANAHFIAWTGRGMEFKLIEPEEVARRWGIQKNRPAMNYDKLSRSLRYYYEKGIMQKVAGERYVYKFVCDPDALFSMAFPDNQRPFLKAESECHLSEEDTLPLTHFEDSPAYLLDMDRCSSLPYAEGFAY
Chain of ELF4 (Q99607 whole entry): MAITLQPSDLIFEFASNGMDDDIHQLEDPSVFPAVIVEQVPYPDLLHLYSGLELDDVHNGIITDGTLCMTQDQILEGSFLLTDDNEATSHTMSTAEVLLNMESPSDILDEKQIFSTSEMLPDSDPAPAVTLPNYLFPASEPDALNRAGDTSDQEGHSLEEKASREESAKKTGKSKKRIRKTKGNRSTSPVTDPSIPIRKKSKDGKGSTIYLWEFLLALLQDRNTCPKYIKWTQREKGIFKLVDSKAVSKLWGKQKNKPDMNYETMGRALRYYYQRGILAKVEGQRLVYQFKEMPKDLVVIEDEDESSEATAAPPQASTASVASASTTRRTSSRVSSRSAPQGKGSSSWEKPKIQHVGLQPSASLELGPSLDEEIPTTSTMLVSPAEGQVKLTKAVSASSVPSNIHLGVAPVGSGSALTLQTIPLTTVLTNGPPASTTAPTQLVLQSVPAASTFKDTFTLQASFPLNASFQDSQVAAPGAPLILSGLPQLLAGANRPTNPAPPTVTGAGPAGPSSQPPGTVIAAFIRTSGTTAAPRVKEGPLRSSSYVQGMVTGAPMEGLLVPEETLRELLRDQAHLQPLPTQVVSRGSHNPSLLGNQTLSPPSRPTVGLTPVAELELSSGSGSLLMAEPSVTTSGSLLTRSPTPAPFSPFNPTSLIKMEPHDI
Chain of HSF1 (Q00613 whole entry): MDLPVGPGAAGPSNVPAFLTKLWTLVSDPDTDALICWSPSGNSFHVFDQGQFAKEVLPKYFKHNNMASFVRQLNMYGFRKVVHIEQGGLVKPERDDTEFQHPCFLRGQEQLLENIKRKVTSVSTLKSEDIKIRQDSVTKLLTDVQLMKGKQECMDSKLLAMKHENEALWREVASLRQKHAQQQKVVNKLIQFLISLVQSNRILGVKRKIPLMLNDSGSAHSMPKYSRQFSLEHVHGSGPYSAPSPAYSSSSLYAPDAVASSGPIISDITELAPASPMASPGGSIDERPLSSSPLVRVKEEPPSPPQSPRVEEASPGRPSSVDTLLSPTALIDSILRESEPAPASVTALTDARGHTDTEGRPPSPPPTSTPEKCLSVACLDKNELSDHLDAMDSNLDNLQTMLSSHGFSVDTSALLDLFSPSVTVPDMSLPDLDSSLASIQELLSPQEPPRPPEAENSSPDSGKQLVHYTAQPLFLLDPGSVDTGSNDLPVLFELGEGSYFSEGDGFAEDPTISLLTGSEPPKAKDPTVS
Chain of ETV1 (P50549 whole entry): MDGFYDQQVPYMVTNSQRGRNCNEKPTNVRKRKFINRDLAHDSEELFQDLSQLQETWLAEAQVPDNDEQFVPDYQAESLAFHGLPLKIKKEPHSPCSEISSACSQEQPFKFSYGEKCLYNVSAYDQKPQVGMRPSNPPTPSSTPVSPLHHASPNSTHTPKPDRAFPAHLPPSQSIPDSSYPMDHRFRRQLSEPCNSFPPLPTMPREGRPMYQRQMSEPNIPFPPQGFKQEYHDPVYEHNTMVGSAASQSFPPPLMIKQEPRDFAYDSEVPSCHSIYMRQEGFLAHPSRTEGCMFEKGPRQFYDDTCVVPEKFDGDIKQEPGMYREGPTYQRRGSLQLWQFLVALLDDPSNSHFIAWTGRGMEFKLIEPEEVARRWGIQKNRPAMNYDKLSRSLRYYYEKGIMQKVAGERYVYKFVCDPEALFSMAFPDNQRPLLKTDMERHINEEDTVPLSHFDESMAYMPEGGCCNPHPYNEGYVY
Chain of SPIB (Q01892 whole entry): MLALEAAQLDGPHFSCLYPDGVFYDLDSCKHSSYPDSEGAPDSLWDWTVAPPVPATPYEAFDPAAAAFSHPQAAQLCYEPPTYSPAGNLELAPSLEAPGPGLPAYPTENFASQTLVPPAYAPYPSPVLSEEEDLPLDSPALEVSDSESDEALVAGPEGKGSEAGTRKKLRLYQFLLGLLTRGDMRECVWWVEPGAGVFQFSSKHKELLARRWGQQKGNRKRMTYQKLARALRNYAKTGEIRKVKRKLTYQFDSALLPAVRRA
Chain of CRX (O43186 whole entry): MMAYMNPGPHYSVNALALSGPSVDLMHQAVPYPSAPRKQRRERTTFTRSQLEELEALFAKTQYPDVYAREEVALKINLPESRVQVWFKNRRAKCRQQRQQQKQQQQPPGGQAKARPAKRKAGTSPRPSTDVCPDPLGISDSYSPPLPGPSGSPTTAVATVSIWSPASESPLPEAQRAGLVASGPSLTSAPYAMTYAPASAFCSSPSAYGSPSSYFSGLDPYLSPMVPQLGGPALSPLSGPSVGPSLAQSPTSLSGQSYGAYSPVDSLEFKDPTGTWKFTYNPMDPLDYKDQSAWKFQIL
Chain of ELF1 (P32519 whole entry): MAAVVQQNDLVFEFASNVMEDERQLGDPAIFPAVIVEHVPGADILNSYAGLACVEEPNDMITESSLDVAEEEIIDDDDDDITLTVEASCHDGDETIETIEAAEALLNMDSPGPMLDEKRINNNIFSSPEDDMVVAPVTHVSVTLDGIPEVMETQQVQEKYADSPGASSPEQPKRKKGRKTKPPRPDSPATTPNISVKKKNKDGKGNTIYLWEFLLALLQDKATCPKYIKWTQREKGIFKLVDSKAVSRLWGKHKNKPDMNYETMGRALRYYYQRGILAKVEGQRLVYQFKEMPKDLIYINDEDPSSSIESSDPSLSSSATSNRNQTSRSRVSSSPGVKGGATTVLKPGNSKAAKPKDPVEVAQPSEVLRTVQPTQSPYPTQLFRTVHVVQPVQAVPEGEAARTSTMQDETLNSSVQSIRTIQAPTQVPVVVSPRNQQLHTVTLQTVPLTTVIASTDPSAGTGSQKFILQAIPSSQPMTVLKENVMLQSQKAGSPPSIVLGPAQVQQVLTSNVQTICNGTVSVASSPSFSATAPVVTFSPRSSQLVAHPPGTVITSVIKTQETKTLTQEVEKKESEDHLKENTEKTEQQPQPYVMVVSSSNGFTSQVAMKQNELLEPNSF

Q: For CGATTA, which binding signal (FLI1) is on record?
A: 1.15 fold enrichment (6-mer frequency, TF over GST control)

Q: What about the binding signal (ELK1) of the same sequence?
A: 1.07 fold enrichment (6-mer frequency, TF over GST control)

Q: And the binding signal (GABPA)?
A: 1.17 fold enrichment (6-mer frequency, TF over GST control)

Q: What about the binding signal (ERG) of the same sequence?
A: 1.16 fold enrichment (6-mer frequency, TF over GST control)

Q: What about the binding signal (ELF1) of the same sequence?
A: 1.15 fold enrichment (6-mer frequency, TF over GST control)

Q: What about the binding signal (EHF) of the same sequence?
A: 1.11 fold enrichment (6-mer frequency, TF over GST control)

Q: What about the binding signal (SPI1) of the same sequence?
A: 1.09 fold enrichment (6-mer frequency, TF over GST control)

Q: And the binding signal (SPIB)?
A: 1.13 fold enrichment (6-mer frequency, TF over GST control)

Q: What about the binding signal (ELK3) of the same sequence?
A: 1.19 fold enrichment (6-mer frequency, TF over GST control)

Q: And the binding signal (FEV)?
A: 1.09 fold enrichment (6-mer frequency, TF over GST control)

Q: What about the binding signal (ETV5) of the same sequence?
A: 1.08 fold enrichment (6-mer frequency, TF over GST control)

Q: What about the binding signal (HSF1) of the same sequence?
A: 2.19 fold enrichment (6-mer frequency, TF over GST control)

Q: What about the binding signal (SPIC) of the same sequence?
A: 1.12 fold enrichment (6-mer frequency, TF over GST control)

Q: What about the binding signal (ELF4) of the same sequence?
A: 1.14 fold enrichment (6-mer frequency, TF over GST control)

Q: What about the binding signal (ELK4) of the same sequence?
A: 1.18 fold enrichment (6-mer frequency, TF over GST control)

Q: What about the binding signal (ETV2) of the same sequence?
A: 1.13 fold enrichment (6-mer frequency, TF over GST control)

Q: And the binding signal (ELF3)?
A: 1 fold enrichment (6-mer frequency, TF over GST control)

Q: And the binding signal (CRX)?
A: 3.25 fold enrichment (6-mer frequency, TF over GST control)

Q: What about the binding signal (ETV1) of the same sequence?
A: 1.13 fold enrichment (6-mer frequency, TF over GST control)
